In PubChem BioAssay AID709 (SRMLSC, 2007):
The whole screen tested about 65,000 compounds, of which about 3,600 (5.5%) were called active.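 How the source made its calls: active means at 10 µM, mean starting fluorescence two-fold or more over control wells; inactive means the rest.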 For the sample, actives were picked, then their nearest neighbours and some compounds at random.

assay: intrinsic fluorescence of library compounds, ex339/em460 – biochemical, MLSMR library, data from DPM-DC assay, artefact control, profiling panel (AID 709); settings: compound autofluorescence, ex339/em460 nm, NADH buffer; at 10 µM; active compounds read high; 1 = no-compound wells, NADH background;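 further: signal is the first read of a kinetic run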

Compound | fluorescence fold increase
O=C1C=C(NCCNc2c(F)c(F)c(CO)c(F)c2F)CCC1 | 1.14 (inactive)
O=C(CSc1nc2ncccc2[nH]1)Nc1ccc2c(c1)OCCO2 | 1.01 (inactive)
Cc1oc(C)c(C(=O)NCCCC(=O)O)c1C(=O)NCCCC(=O)O | 1.14 (inactive)
O=C(c1c(Cl)nc2sccn12)N1CCCc2ccccc21 | 1 (inactive)
O=C(Nc1ccc(S(=O)(=O)N2CCCCC2)cc1)c1cnccn1 | 1.14 (inactive)
CSc1nnc(-c2ccncc2)n1CCCN1CCCC1=O | 0.81 (inactive)
CCOC(=O)CSc1nccc(N(C)C)c1C#N | 1.09 (inactive)
O=C(c1cc(-c2cccs2)on1)N1CCCCC1 | 1.16 (inactive)
CCCCc1nc2ccccc2c(NC(=O)CN2CCN(C)CC2)c1CCC | 1.08 (inactive)
CCOc1ccc(S(=O)(=O)n2ccnc2)c2ccccc12 | 1.04 (inactive)
CCOc1ccccc1NC(=O)CCN1CCN(S(=O)(=O)c2ccc(OC)cc2)CC1 | 1 (inactive)
CCOC(=O)c1oc2ccccc2c1NC(=O)c1cccs1 | 1.25 (inactive)
CN(C)CCCn1c(N)c(C#N)c2nc(C#N)c(C#N)nc21 | 3.35 (active)
COc1ccc2oc(=O)c(C(=O)N3CCCc4ccccc43)cc2c1 | 1.09 (inactive)
CCc1nnc(NC(=O)c2cccs2)s1 | 1 (inactive)
COC(=O)C(C)C1Sc2ccccc2NC1=O (stereo unspecified) | 1.01 (inactive)
C[N+](C)(C)CCNC(=O)c1c(O)c2c([nH]c1=O)CCCC2 | 1.18 (inactive)
COC(=O)COc1ccc2oc(=O)cc(C)c2c1 | 2.31 (active)
COC(=O)c1sc(NC(=O)c2ccc(OC)cc2OC)nc1C | 2.06 (active)
COc1ccc2[nH]c3c(=O)n(Cc4ccco4)cnc3c2c1 | 3.87 (active)
O=C(Nc1ccc2c(c1)nc1n2CCCCC1)c1cc(S(=O)(=O)N2CCOCC2)ccc1Cl | 1.09 (inactive)

Compound | fluorescence fold increase
Nc1nonc1-c1noc(-c2ccc(Br)o2)n1 | 1.07 (inactive)
CC1CCN(c2oc(-c3ccccc3F)nc2C#N)CC1 | 2.45 (active)
O=C(c1cccs1)N1CCC(c2nc3ccccc3s2)CC1 | 1.04 (inactive)
CCOc1ccccc1NC(=O)c1cc(S(=O)(=O)N2CCC3(CC2)OCCO3)ccc1F | 1.05 (inactive)
COc1ccc(C2/C(=C(/O)c3ccc(OC(C)C)cc3)C(=O)C(=O)N2CCCN2CCOCC2)cc1 (stereo unspecified) | 1.01 (inactive)
Nc1cc(=O)nc(SCc2ccccc2)n1Cc1ccco1 | 1.05 (inactive)
CC(=O)N1CC2(C)CN(C(C)=O)CC(C)(C1)C2=O | 1.11 (inactive)
CCOC(=O)c1cc(NC(=O)c2cccnc2)cc(C(=O)OCC)c1 | 1.12 (inactive)
CCS(=O)(=O)N1CCCC(C(=O)NCc2ccc(C)cc2)C1 (stereo unspecified) | 1.06 (inactive)
CN(c1ccccc1)c1ccc(/C=c2\s/c(=C(/C#N)C(=O)C(C)(C)C)n(Cc3ccco3)c2=O)cc1 | 0.95 (inactive)
CCOC(=O)c1c(C(C#N)C#N)cc(C)nc1C | 0.98 (inactive)
O=C(CCc1ccccc1)Nc1cccc(-c2nnc(-c3ccco3)o2)c1 | 1.31 (inactive)
CCN(CC(=O)NCc1cccs1)c1nnnn1-c1ccccc1 | 1.04 (inactive)
CCCC(=O)Nc1ccc2c(c1)nc1n2CCSC1 | 1.21 (inactive)
c1ccc(Nc2n[nH]nc2-c2ccccc2)cc1 | 1.07 (inactive)
CCOC(=O)c1cc(-c2ccc(Cl)s2)nc2c1c(C)nn2C | 3.19 (active)
COc1cccc(C(=O)c2cc3ccc(O)cc3oc2=O)c1 | 1.05 (inactive)
C1=C(CCNc2ncnc3c2cnn3-c2ccccc2)CCCC1 | 1.05 (inactive)
Cc1cc(=O)n(C)c(=O)n1CCCNc1ccccc1 | 1.05 (inactive)
O=C(Cn1nnc2ccccc2c1=O)Nc1cc(C(F)(F)F)ccc1N1CCOCC1 | 1.02 (inactive)
Cc1ccc2c(c1)c1ncnc(N3CCc4ccccc4C3)c1n2C | 3.33 (active)

Compound | fluorescence fold increase
COc1ccc(CNC(=O)c2cc3c(=O)n4ccccc4nc3n(CC3CCCO3)c2=N)cc1 (stereo unspecified) | 1.91 (inactive)
COc1ccc(C(=O)NCCc2ccc(S(N)(=O)=O)cc2)cc1OC | 1.15 (inactive)
CCN1CCCC1CNc1ncnc2c1[nH]c1ccc(F)cc12 (stereo unspecified) | 3.05 (active)
COCCNC(=O)CSc1nc2c(n1-c1ccccc1)CCCC2 | 1.16 (inactive)
O=S(=O)(NCc1ccc2c(c1)OCO2)c1cccc2nsnc12 | 1.04 (inactive)
COc1ccc(-c2cc3ccc(OCc4nn[nH]n4)cc3oc2=O)cc1 | 3.01 (active)
CCN(CC)C(=O)CSc1nnc(-c2cccc(OC)c2)o1 | 1.05 (inactive)
COc1cc2[nH]c(=O)n(CCC(=O)NC3CCN(Cc4ccccc4)CC3)c(=O)c2cc1OC | 1.46 (inactive)
CCOC(=O)c1[nH]cnc1C(=O)NC1CCCCC1 | 1.07 (inactive)
CCCSC1=C(C#N)C(c2ccccc2C)C(C(=O)OC)C(=O)N1 (stereo unspecified) | 1.13 (inactive)
CCOC(=O)c1c(NC(=O)c2cccs2)sc(C)c1C | 1.74 (inactive)
Cc1ccccc1S(=O)(=O)Cc1ccc(C(=O)NCCN2CCCCC2C)o1 (stereo unspecified) | 1.1 (inactive)
COc1ccc(-c2c3c(=O)n(C)c(=O)n(C)c3cn2NC(C)=O)cc1 | 2.81 (active)
Cn1nc(-c2ccc(Cl)cc2)c2cc(C(=O)NCc3ccco3)sc21 | 2.11 (active)
COc1ccc(-c2cc(C(F)(F)F)n3nc(C(=O)N4CCOCC4)c(Cl)c3n2)cc1 | 1.17 (inactive)
CCC(=O)N(Cc1cc2cc(OC)ccc2[nH]c1=O)c1ccccc1C | 3.71 (active)
CCCCN(CCCC)C(=O)CCS(=O)(=O)c1ccc2c(c1)n(C)c(=O)c(=O)n2C | 1.23 (inactive)
Cc1cc2cc(CNC(=O)c3ccc(S(=O)(=O)N4CCOCC4)cc3)ccc2[nH]1 | 1.07 (inactive)
CCc1nc(N2CCN(c3nc(C)cc(C)n3)CC2)c2oc3ccccc3c2n1 | 2.49 (active)
